87 compounds from article PMC4336329 (PLoS ONE, 2015) can be followed below.

The campaign covered roughly 310,000 compounds. About 14,000 (4.5%) showed an effect of 50% or more. The effect is printed as a negative number. The list comes from a sample in which strong results are over-represented; it also holds similar structures and randomly drawn compounds.
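Further: peak tail current of the secondary pulse compared with the same well before compound.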

Sequence of human ether-à-go-go-related gene (hERG) potassium channel (Q12809 whole entry, looked up): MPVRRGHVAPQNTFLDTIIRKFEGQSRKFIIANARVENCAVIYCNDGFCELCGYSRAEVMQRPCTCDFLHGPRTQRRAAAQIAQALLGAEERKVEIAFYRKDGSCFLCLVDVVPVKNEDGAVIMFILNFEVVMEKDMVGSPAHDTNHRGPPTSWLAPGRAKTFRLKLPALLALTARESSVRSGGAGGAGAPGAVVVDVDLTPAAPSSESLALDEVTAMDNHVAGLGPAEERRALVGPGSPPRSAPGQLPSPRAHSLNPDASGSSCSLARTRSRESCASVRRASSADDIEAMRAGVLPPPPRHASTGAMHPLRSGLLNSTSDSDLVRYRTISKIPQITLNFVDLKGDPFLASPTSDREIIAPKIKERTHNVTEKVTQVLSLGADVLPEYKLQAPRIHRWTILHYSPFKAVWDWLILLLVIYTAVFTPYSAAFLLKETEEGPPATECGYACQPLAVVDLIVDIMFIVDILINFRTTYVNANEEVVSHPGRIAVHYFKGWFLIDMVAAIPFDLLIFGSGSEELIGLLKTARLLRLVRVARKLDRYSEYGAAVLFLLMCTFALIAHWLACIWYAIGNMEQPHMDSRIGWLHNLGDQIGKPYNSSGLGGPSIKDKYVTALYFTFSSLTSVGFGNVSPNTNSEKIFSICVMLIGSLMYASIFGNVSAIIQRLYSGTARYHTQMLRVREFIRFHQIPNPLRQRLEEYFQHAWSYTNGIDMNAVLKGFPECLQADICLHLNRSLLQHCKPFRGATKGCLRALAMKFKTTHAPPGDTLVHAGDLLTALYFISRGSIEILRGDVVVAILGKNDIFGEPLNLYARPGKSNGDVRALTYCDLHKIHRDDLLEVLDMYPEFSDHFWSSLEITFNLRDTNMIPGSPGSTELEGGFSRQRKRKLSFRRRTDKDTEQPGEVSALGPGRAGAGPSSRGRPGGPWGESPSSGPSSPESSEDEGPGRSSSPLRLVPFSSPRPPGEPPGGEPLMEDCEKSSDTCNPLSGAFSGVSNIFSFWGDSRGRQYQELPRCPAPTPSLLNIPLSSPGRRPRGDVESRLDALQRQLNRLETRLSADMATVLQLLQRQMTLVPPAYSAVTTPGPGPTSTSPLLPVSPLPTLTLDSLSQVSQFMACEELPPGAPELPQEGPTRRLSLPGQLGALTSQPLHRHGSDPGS

This assay concerns the target human ether-à-go-go-related gene (hERG) potassium channel (human, UniProt Q12809). Description: primary screen, population patch clamp on CHO cells stably expressing hERG; higher = less effect of the substance.
In the case of `COc1ccccc1NC(=O)c1sc2nc(-c3ccco3)ccc2c1N`, the “hERG current change (%, negative = inhibition) at 10uM” value is recorded as 1.24%.
Next, `Cl.O=C(OCCN1CCOCC1)c1ccc(Cl)cc1Cl`: -0.913%; `O=C(CSc1nc2ccsc2c(=O)n1Cc1ccc(C(=O)O)cc1)NCc1ccco1`: 2.08%; `COC(=O)C1=C(c2ccc(F)cc2OCc2ccccc2)C[C@@H]2CC[C@H]1N2C(=O)NCCCc1ccccc1`: 4.96%.
For the compound `Cn1ncc(Cl)c(Oc2ccc(Cl)cc2)c1=O`, the “hERG current change (%, negative = inhibition) at 10uM” value is reported as -17%.
For `COc1cc(/C=N/NC(=O)COc2ccccc2C)ccc1OC(=O)c1cccs1`, the “hERG current change (%, negative = inhibition) at 10uM” value stood at -0.671%.
On to `O=S(=O)(Nc1ccc(N2CCOCC2)cc1)c1ccc(F)cc1`, for which the “hERG current change (%, negative = inhibition) at 10uM” value is 4.3%.
`COC(CNC(=O)c1ccc2c(c1)nc(C)n2-c1cccc(C)c1)OC`: the “hERG current change (%, negative = inhibition) at 10uM” value is given as 0.933%.
Next, `O=C1CN(C(=O)COc2ccc(F)cc2Br)c2ccccc2N1`: -29.9%; `CCN(CC)CCN(C(=O)c1ccc2c(c1)CCCC2)c1nc2ccc(C)cc2s1.Cl`: 10.1%.
Take `Cc1ccccc1Nc1nc(N)nc(-c2oc3ccccc3c2C)n1`: the “hERG current change (%, negative = inhibition) at 10uM” value is recorded as 4.69%.
Under `Cn1nccc1C(=O)NC1CCN(Cc2ccccc2)CC1` stands -14.4%; under `[O-]/C(=C(\C(=S)Nc1ccc(SC(F)F)cc1)[n+]1ccccc1)c1cc(Cl)ccc1Cl`, 1.83%; under `CN(Cc1ccccc1)C(=O)CN1C(=O)NC2(CCCCCCC2)C1=O`, -11.7%.
Next, `O=C(CSc1cn(CC(=O)N2CCOCC2)c2ccccc12)N1CCOCC1`: 12.8%; `Cc1cccc(-n2c(C)cc(C)c(C#N)c2=O)c1`: 7.18%.
Regarding `COc1ccc(CNC(=O)c2coc(=O)c3ccccc23)cc1`, the “hERG current change (%, negative = inhibition) at 10uM” value is recorded as -27.3%.
Under `c1cnc(Sc2ccc3nnnn3n2)nc1` stands -56.4%; under `Cc1cc(OCCCCNC(C)C)cc(C(C)C)c1.O=C(O)C(=O)O`, -29.6%.
Under `COc1ccc(C(=O)N(C)Cc2ccccc2)cc1Br` stands -8.29%; under `COc1ccc2[nH]c(=O)c(CN(c3ccc(C)c(C)c3)S(C)(=O)=O)cc2c1`, 12.9%; under `C=CCn1c(SCC(=O)Nc2cc(C)cc(C)c2)nnc1-c1cnccn1`, -29.6%.
With `COc1cc(CCC(=O)N2CCN(c3ccc([N+](=O)[O-])cc3)CC2)cc(OC)c1OC`, the “hERG current change (%, negative = inhibition) at 10uM” value was -78.4%.
Next, `CCC(C)(C)C1CCc2[nH]nc(C(=O)NC(C)C)c2C1` (stereo not drawn): 12.7%; `COC(=O)c1scc(C)c1NC(=O)CC1NCCNC1=O` (stereo not drawn): 11.9%; `CCCCn1c(=NC(=O)c2ccco2)c(C(=O)OCC)cc2c(=O)n3ccccc3nc21`: -71.7%.
On to `COC(=O)c1cccc(Nc2ncnc3ccc(C)cc23)c1`, for which the “hERG current change (%, negative = inhibition) at 10uM” value was -20.9%.
Under `OC[C@H]1O[C@@H](n2cnc3c(NC4CCCC4)ncnc32)[C@H](O)[C@@H]1O` stands 10.4%; under `COC(=O)c1ccc(C2c3c(oc4ccc(F)cc4c3=O)C(=O)N2CCO)cc1` (stereo not drawn), 3.74%.
With `COCCCNC(=O)CSc1nc2c(sc3ccccc32)c(=O)n1CCCC(=O)NCC1CCCO1` (stereo not drawn), the “hERG current change (%, negative = inhibition) at 10uM” value is -14.4%.
Next, `Cc1ccc2oc(=O)c3cc(C(=O)NCCN4CCN(C)CC4)sc3c2c1`: -18.2%; `NC(=O)C1(N2CCCCC2)CCN(CC(=O)Nc2ccc(Oc3ccccc3)cc2)CC1`: -67.8%.
Regarding `O=c1oc(Nc2ccc(F)cc2)nc2ccccc12`, the “hERG current change (%, negative = inhibition) at 10uM” value is 6.68%.
For `COc1ccc(C)c2sc(N(CCN(C)C)C(=O)c3ccc4ccccc4c3)nc12.Cl`, the “hERG current change (%, negative = inhibition) at 10uM” value is -20.7%.
Consider `Clc1cccc(CN2CCc3c([nH]c4ccccc34)C2)c1Cl`, for which the “hERG current change (%, negative = inhibition) at 10uM” value was -8.21%.
For `COc1ccc(CNC(=O)c2cc(-c3ccccc3O)n[nH]2)cc1`, the “hERG current change (%, negative = inhibition) at 10uM” value was 5.51%.
Next, `Cc1ccccc1C(=O)Nc1ccnn1C1CCN(Cc2ccncc2)CC1`: -45.1%; `CCc1cccc(CC)c1NC(=O)/C(C#N)=C/c1ccccc1C(F)(F)F`: 21.4%.
Next, `Cc1nc2cc(Nc3nnc(-c4ccccc4)c4ccccc34)ccc2n1C`: -67.2%; `O=C1c2ccccc2N2C(=O)c3ccccc3[C@H]2N1c1ccccc1`: -22.4%.
Under `COc1cc(C)nc(N2CCCC(C(=O)Nc3ccccc3Br)C2)n1` (stereo not drawn) stands 8.77%; under `Cc1ccc2cc(C(c3nnnn3C3CCCC3)N(Cc3ccccc3)Cc3ccco3)c(=O)[nH]c2c1` (stereo not drawn), 10.7%; under `O=Cc1cc([N+](=O)[O-])ccc1N1CCOCC1`, -19.3%.
In the case of `S=c1[nH]nc(COc2ccccc2)n1/N=C/c1ccc(Cl)cc1`, the “hERG current change (%, negative = inhibition) at 10uM” value is 22.4%.
Under `O=S(=O)(Nc1cccnc1)c1ccc(F)cc1` stands 16.6%; under `COc1ccc(Cc2noc(CN3CCC(c4ccncc4)CC3)n2)cc1OC`, -20%.
Next, `Cc1ccc(C2=NS(=O)(=O)N(C)C(C(=O)NCc3ccc(F)cc3)=C2)cc1`: -28.4%.
Consider `CN(CCCCOc1ccc(F)cc1)Cc1ccccc1.O=C(O)C(=O)O`, for which the “hERG current change (%, negative = inhibition) at 10uM” value is on record as -54.7%.
`COc1cc(OC)cc(C(=O)N2CCN(C(=O)c3cccc(F)c3)CC2)c1`: the “hERG current change (%, negative = inhibition) at 10uM” value is -3.19%.
Next, `Cc1c(C(=O)Nc2ccccc2)c2cc(O)ccc2n1Cc1ccccc1`: 4.2%.
Next, `C/C(=N\NC(=O)c1cccc(S(=O)(=O)N2CCOCC2)c1)c1ccc(C#N)cc1`: -52.6%; `COc1ccc(Oc2c(C)oc3c(CN(C)C)c(O)ccc3c2=O)cc1`: -1.88%.
Turning to `N#CC1CCCc2c1[nH]c1ccc([N+](=O)[O-])cc21` (stereo not drawn), the “hERG current change (%, negative = inhibition) at 10uM” value was 12.5%.
`CCCCc1cc(=O)oc2c(C)c(OCC(=O)N3CCC(C(N)=O)CC3)ccc12`: the “hERG current change (%, negative = inhibition) at 10uM” value is recorded as -16.7%.
For the compound `O=C(CSc1nnc(NC(=O)C2CC2)s1)Nc1ccc(F)cc1`, the “hERG current change (%, negative = inhibition) at 10uM” value is listed as 12.5%.
Next, `Cc1ccc(NC(=O)[C@@H]2CCCN2C(=O)c2cccs2)cc1S(=O)(=O)N1CCCCC1`: -63.9%; `COC(=O)c1ccc(COC(=O)CNC(=O)CNC(=O)c2ccc(OC)cc2)cc1`: -6.8%.
For the compound `CCOc1ccc(NC(=O)CCNC(=O)c2ccco2)cc1`, the “hERG current change (%, negative = inhibition) at 10uM” value is listed as 6.08%.
Turning to `COc1ccc2nc(C)cc(Nc3ccc(N4CCN(C)CC4)cc3)c2c1`, the “hERG current change (%, negative = inhibition) at 10uM” value is given as -1.75%.
Under `O=C(O)C(=O)O.c1ccc(-c2ccccc2OCCOCCN2CCOCC2)cc1` stands 6.15%.
For the compound `O=C(COC(=O)CNC(=O)c1ccc(Br)o1)Nc1ccccc1OC(F)F`, the “hERG current change (%, negative = inhibition) at 10uM” value is listed as -51.6%.
Consider `O=C(NC1CCOC1)c1ccc(OC2CCN(CCc3ccccc3)CC2)cc1` (stereo not drawn), for which the “hERG current change (%, negative = inhibition) at 10uM” value was -39.8%.
For `O=C(O)CCCn1cc(NC(=O)COc2ccc(F)cc2)cn1`, the “hERG current change (%, negative = inhibition) at 10uM” value is 16.5%.
Under `O=C(NCc1nc2ccccc2[nH]1)c1ccc([N+](=O)[O-])cc1` stands -38.5%; under `COc1ccc(CN2CCC(C(=O)c3cccc(Cl)c3)CC2)cc1`, -78.7%.
Next, `CC(C)=NNC(=O)c1c(O)c2ccccc2[nH]c1=O`: -20%.
`Nc1cc(=O)[nH]c(SCC(=O)Nc2ccccc2Sc2ccc(Cl)cc2)n1`: the “hERG current change (%, negative = inhibition) at 10uM” value is on record as 14.5%.
Next, `COC(=O)C1=C(C)N(Cc2cccnc2)C(=O)C1`: -0.706%.
Next, `O=C(C1Cc2ccccc2CN1S(=O)(=O)c1ccc(F)cc1)N1CCOCC1` (stereo not drawn): -18%; `O=[N+]([O-])c1cccc(S(=O)(=O)Nc2ccc(S(=O)(=O)NCC3CCCO3)cc2)c1` (stereo not drawn): -0.96%.
As for `O=C(NCC1CCCO1)c1cccc2ccccc12` (stereo not drawn), the “hERG current change (%, negative = inhibition) at 10uM” value is 21.2%.
`Cc1cc(-c2ccccc2)n(-c2ccc(C(=O)N3CCN(c4ncccn4)CC3)cc2)n1`: the “hERG current change (%, negative = inhibition) at 10uM” value is on record as -56.4%.
Regarding `Cc1ccc(C(CNC(=O)Nc2ccc(Cl)cc2)N2CCN(C)CC2)cc1` (stereo not drawn), the “hERG current change (%, negative = inhibition) at 10uM” value is listed as -76.8%.
With `COc1ccc(-n2c(-c3ccco3)nc3c(cnn3-c3ccc(C)cc3)c2=O)cc1`, the “hERG current change (%, negative = inhibition) at 10uM” value is on record as 1.88%.
Next, `C#CCOCCOCCOCCNc1nc(N2CCN(C(=O)[C@H]([C@@H](C)CC)n3cc([C@@H](N)Cc4ccc(O)cc4)nn3)CC2)nc(N2CCN(C(=O)[C@H]([C@@H](C)CC)n3cc([C@@H](N)CC(C)C)nn3)CC2)n1.Cl`: 0.378%; `CC(=O)N1N=C(c2ccc(NS(C)(=O)=O)cc2)CC1c1ccc2nccnc2c1` (stereo not drawn): -63.2%; `CC1(C)CC(N2CCC(=O)NC2=S)CC(C)(C)N1`: 3.04%.
Under `CC(C)c1ccc(/C=C(\NC(=O)c2ccccc2)C(=O)NCCCN2CCOCC2)cc1` stands -71.4%; under `CCCSc1nnc2n(C)c(=O)c3c4c(sc3n12)CCC4`, -71.5%.
Under `C/C(=N\NC(N)=S)C1(C)CCCCC1` stands 9.27%; under `N#Cc1c(Nc2ccccc2)sc(C(=O)c2ccccc2)c1N`, -7.02%; under `O=C(CSc1ccc2nnc(-c3ccncc3)n2n1)Nc1ccc2c(c1)OCCO2`, 10.9%.
As for `Cn1c(N)c(C(=O)COC(=O)C2CCCC2)c(=O)n(C)c1=O`, the “hERG current change (%, negative = inhibition) at 10uM” value is recorded as -20.6%.
Regarding `CC1(C)CCC(=O)N2CC[C@H]3C[C@H](OC(=O)Nc4ccc5c(c4)OCO5)C[C@@H]1[C@H]32`, the “hERG current change (%, negative = inhibition) at 10uM” value is recorded as -0.41%.
As to `COc1ccc(CN2CCC(=O)N([C@H](CO)CC(C)C)CC2)cc1`, the “hERG current change (%, negative = inhibition) at 10uM” value is given as -2.62%.
`COc1ccc(CCN(C)C2CCCN(S(=O)(=O)N(C)C)C2)cc1OC` (stereo not drawn): the “hERG current change (%, negative = inhibition) at 10uM” value was -8.26%.
Next, `Cc1ccsc1-c1nc(CN2C[C@@H](C)O[C@@H](C)C2)c(C)o1`: 17.5%.
